Assay results: ChEMBL document CHEMBL1961873, “Compounds: GSK PKIS; Assays: Nanosyn kinase panel” (2012)

How the values were obtained:
[1] = biological target: Sphingosine kinase 1 (Homo sapiens) (UniProt Q9NYA1); conditions: at 1 µM;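 also: mean SPHK1 inhibition value reported from the GSK PKIS kinase panel screen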
[2] = biological target: T1, Sphingosine kinase 2 (Homo sapiens) (UniProt Q9NRA0); conditions: at 0.1 µM
T1 sequence (whole entry): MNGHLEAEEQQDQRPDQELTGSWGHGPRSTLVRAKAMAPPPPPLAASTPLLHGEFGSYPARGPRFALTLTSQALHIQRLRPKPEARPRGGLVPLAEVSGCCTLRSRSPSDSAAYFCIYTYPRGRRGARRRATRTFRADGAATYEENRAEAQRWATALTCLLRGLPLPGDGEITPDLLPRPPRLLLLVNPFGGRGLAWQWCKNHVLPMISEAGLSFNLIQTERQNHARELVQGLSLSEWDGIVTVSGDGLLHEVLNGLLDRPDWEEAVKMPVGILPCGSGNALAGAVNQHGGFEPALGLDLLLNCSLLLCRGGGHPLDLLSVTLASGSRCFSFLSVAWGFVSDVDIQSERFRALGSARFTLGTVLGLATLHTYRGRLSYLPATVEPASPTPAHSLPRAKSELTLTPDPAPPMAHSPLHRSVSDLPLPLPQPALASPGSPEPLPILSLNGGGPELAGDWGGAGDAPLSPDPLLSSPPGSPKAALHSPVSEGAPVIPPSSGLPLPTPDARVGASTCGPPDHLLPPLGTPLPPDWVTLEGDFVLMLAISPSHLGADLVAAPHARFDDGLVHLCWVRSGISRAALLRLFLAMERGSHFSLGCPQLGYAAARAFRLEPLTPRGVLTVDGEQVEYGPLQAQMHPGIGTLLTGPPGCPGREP

[3] = biological target: T1, Sphingosine kinase 2 (Homo sapiens); conditions: at 1 µM
[4] = biological target: Casein kinase II subunit alpha (Homo sapiens) (UniProt P68400); conditions: at 0.1 µM
[5] = biological target: Casein kinase II subunit alpha (Homo sapiens) (UniProt P68400); conditions: at 1 µM
[6] = biological target: T2, Inhibitor of nuclear factor kappa-B kinase subunit alpha (Homo sapiens) (UniProt O15111); conditions: at 0.1 µM
T2 sequence (whole entry): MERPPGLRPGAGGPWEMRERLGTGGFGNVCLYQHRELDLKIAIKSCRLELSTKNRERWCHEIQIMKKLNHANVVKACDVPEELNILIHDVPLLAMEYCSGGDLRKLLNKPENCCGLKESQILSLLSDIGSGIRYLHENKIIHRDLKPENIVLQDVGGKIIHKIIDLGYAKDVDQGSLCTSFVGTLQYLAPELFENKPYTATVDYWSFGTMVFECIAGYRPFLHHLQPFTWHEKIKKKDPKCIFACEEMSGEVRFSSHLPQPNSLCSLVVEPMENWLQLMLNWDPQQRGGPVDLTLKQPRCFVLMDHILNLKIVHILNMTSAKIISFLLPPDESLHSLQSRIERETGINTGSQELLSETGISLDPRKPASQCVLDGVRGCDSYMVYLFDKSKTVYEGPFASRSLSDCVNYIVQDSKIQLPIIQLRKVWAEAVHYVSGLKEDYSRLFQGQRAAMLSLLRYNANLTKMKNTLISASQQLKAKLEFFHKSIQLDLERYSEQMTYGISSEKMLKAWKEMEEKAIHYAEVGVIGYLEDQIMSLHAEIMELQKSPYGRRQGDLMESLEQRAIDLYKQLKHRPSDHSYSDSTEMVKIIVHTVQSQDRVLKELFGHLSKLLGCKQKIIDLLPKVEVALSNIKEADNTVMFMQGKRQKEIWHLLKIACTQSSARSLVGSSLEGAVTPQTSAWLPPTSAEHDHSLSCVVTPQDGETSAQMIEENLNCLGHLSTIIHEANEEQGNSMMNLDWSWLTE

[7] = biological target: T2, Inhibitor of nuclear factor kappa-B kinase subunit alpha (Homo sapiens); conditions: at 1 µM
[8] = biological target: T3, Inhibitor of nuclear factor kappa-B kinase subunit beta (Homo sapiens) (UniProt O14920); conditions: at 0.1 µM
T3 sequence (whole entry): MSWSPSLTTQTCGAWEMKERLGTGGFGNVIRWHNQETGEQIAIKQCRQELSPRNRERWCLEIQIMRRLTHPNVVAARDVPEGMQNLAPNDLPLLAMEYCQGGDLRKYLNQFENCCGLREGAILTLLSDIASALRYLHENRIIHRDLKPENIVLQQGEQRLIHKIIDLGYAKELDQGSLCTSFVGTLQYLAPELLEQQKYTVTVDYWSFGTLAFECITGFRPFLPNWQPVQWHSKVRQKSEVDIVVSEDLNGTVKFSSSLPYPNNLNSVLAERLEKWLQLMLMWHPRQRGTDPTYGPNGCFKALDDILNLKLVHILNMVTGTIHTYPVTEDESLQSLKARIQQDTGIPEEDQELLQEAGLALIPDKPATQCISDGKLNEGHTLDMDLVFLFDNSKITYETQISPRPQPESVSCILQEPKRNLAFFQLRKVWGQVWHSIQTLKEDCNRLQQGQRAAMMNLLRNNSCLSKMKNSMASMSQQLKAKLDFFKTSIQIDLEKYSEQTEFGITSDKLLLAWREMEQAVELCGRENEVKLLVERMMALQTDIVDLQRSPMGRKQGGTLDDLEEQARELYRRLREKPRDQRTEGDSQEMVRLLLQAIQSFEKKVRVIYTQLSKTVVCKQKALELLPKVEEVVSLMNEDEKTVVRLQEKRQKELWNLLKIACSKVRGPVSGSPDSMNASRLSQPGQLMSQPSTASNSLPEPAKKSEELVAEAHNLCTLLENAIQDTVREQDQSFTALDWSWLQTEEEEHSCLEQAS

[9] = biological target: T3, Inhibitor of nuclear factor kappa-B kinase subunit beta (Homo sapiens); conditions: at 1 µM
[10] = biological target: T4, Inhibitor of nuclear factor kappa-B kinase subunit epsilon (Homo sapiens) (UniProt Q14164); conditions: at 0.1 µM
T4 sequence (whole entry): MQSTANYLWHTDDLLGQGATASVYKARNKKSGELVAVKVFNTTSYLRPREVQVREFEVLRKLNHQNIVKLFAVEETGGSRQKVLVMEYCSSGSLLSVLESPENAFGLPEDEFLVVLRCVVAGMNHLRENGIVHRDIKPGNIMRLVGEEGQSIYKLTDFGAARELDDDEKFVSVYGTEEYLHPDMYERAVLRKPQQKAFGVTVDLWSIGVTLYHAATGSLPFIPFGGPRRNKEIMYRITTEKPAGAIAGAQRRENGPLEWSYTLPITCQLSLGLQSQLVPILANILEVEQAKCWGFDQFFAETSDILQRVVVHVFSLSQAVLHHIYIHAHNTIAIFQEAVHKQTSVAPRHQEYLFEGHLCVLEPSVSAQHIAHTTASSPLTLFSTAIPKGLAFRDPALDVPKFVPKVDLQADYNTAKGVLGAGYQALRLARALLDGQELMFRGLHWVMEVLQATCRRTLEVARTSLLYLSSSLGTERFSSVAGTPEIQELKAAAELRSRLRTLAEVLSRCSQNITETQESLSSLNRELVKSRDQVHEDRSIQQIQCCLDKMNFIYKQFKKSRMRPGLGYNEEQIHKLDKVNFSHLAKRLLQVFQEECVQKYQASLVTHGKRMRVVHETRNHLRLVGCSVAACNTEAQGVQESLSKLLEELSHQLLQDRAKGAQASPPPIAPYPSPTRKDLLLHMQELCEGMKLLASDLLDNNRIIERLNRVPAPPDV

[11] = biological target: T4, Inhibitor of nuclear factor kappa-B kinase subunit epsilon (Homo sapiens); conditions: at 1 µM
[12] = biological target: T5, Serine/threonine-protein kinase Nek1 (Homo sapiens) (UniProt Q96PY6); conditions: at 0.1 µM
T5 sequence (whole entry): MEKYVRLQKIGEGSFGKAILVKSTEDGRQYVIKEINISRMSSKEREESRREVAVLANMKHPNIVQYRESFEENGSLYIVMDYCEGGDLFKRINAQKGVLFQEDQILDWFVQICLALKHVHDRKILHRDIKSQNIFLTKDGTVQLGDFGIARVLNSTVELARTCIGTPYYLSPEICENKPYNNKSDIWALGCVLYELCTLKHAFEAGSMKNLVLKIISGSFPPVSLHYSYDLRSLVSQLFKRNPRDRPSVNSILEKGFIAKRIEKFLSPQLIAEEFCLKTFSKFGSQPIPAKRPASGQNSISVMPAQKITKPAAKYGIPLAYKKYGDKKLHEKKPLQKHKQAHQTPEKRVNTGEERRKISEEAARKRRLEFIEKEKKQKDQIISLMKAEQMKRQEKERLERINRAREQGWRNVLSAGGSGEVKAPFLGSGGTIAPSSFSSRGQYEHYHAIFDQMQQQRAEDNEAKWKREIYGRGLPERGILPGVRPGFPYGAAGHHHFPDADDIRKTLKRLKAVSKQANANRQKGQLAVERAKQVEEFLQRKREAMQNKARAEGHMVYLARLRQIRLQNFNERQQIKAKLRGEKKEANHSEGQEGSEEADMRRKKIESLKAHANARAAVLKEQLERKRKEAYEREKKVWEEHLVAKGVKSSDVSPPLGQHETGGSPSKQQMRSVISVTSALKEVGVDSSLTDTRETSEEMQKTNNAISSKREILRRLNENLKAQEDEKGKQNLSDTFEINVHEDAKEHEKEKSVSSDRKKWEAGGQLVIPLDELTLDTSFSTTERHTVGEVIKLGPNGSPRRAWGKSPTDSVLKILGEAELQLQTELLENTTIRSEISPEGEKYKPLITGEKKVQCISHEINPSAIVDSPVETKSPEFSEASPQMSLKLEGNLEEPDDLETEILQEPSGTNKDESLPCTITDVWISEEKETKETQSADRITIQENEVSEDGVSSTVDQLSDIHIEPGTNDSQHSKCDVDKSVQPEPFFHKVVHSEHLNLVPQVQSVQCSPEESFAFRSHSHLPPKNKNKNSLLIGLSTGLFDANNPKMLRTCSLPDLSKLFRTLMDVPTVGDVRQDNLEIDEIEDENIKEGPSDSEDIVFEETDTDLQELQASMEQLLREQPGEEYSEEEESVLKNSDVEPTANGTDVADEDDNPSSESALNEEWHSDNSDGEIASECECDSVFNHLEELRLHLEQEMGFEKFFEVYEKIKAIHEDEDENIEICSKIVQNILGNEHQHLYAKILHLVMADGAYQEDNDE

[13] = biological target: T5, Serine/threonine-protein kinase Nek1 (Homo sapiens); conditions: at 1 µM
[14] = biological target: T6, Serine/threonine-protein kinase Nek2 (Homo sapiens) (UniProt P51955); conditions: at 0.1 µM
T6 sequence (whole entry): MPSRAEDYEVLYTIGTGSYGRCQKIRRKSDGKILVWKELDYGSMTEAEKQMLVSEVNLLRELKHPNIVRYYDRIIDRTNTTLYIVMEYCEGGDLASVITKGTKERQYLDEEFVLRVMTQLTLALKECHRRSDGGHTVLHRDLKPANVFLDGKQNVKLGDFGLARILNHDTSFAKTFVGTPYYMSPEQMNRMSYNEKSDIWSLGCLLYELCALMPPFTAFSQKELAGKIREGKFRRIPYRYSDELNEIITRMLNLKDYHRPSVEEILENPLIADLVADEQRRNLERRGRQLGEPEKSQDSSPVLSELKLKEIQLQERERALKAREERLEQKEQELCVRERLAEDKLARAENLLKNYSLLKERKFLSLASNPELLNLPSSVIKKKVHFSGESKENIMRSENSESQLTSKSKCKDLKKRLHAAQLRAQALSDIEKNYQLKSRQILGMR

[15] = biological target: T6, Serine/threonine-protein kinase Nek2 (Homo sapiens); conditions: at 1 µM
[16] = biological target: Serine/threonine-protein kinase Nek6 (Homo sapiens) (UniProt Q9HC98); conditions: at 0.1 µM
[17] = biological target: Serine/threonine-protein kinase Nek6 (Homo sapiens) (UniProt Q9HC98); conditions: at 1 µM
[18] = biological target: Serine/threonine-protein kinase Nek7 (Homo sapiens) (UniProt Q8TDX7); conditions: at 0.1 µM
[19] = biological target: Serine/threonine-protein kinase Nek7 (Homo sapiens) (UniProt Q8TDX7); conditions: at 1 µM
[20] = biological target: T7, Serine/threonine-protein kinase Nek9 (Homo sapiens) (UniProt Q8TD19); conditions: at 0.1 µM;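 also: reported value is the mean percent inhibition of NEK9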
T7 sequence (whole entry): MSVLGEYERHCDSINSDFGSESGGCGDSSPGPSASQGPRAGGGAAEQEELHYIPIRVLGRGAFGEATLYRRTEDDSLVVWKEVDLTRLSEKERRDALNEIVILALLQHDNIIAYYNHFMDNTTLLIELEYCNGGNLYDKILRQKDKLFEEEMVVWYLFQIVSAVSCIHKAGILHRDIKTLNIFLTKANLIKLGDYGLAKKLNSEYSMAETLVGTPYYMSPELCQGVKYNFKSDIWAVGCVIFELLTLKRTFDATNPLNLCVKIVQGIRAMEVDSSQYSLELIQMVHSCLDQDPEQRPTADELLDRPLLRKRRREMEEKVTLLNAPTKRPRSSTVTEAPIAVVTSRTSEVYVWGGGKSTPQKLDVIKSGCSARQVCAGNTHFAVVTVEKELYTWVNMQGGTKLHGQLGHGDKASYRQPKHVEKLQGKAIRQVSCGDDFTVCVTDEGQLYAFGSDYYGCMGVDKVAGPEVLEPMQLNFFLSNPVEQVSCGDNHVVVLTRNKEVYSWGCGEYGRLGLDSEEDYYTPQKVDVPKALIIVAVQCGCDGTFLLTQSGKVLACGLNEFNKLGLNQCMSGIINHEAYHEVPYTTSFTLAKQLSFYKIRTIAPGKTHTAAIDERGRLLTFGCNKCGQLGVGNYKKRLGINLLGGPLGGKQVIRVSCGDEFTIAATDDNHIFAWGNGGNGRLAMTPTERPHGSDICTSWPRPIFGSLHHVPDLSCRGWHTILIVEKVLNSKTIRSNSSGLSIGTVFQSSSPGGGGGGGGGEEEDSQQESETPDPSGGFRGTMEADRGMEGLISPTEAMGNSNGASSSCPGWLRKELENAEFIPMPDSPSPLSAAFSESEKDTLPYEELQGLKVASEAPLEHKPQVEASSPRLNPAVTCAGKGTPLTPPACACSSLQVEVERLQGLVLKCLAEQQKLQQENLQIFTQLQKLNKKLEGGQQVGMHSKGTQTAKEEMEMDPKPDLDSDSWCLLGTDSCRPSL

Sequence of Serine/threonine-protein kinase Nek6 (Homo sapiens) (Q9HC98 whole entry): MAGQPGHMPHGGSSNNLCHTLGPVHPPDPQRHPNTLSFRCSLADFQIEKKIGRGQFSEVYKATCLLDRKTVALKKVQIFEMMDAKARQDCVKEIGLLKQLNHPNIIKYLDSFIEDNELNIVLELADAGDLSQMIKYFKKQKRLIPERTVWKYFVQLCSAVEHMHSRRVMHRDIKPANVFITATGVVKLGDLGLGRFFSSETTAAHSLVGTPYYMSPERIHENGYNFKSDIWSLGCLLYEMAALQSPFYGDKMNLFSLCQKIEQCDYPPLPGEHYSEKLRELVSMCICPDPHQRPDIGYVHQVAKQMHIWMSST
Sequence of Serine/threonine-protein kinase Nek7 (Homo sapiens) (Q8TDX7 whole entry, looked up): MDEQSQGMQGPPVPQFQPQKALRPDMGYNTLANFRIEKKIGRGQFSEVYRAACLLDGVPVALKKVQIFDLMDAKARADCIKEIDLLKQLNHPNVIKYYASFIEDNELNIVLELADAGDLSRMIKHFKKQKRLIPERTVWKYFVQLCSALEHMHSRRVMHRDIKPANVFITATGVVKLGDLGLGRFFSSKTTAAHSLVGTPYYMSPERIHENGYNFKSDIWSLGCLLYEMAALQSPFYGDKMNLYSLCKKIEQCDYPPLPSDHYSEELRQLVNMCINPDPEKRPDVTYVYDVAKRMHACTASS
Sequence of Casein kinase II subunit alpha (Homo sapiens) (P68400 whole entry, looked up): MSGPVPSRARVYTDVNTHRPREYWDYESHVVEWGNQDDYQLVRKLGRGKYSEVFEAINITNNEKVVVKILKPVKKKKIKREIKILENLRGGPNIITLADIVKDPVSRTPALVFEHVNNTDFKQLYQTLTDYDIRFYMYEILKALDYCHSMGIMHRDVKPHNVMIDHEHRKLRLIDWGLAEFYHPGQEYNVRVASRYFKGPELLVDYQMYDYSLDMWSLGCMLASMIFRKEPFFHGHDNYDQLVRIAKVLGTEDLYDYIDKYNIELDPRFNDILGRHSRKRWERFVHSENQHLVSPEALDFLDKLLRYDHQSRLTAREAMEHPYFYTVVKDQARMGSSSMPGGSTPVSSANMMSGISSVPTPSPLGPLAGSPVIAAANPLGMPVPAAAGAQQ
Sequence of Sphingosine kinase 1 (Homo sapiens) (Q9NYA1 whole entry): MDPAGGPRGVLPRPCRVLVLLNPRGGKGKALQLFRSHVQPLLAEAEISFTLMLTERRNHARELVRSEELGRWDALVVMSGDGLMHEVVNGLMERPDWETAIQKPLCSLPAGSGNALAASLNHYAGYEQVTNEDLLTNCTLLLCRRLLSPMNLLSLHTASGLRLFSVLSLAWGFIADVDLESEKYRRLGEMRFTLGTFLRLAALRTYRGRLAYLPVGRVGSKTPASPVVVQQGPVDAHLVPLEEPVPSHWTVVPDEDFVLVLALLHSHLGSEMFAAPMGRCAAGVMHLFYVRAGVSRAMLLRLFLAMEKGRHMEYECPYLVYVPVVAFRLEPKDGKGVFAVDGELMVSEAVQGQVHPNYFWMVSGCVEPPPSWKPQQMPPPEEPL

SMILES: COc1cccc(-n2ncc3c(N/N=C/c4cccc(F)c4)ncnc32)c1
- inhibition [1]: -2.05%
- inhibition [2]: 3.58%
- inhibition [3]: -0.22%
- inhibition [4]: 1.77%
- inhibition [5]: 11.4%
- inhibition [6]: -0.08%
- inhibition [7]: 6.98%
- inhibition [8]: 2.27%
- inhibition [9]: 0.31%
- inhibition [10]: 3.6%
- inhibition [11]: 5.09%
- inhibition [12]: 2.19%
- inhibition [13]: 1.87%
- inhibition [14]: 3.27%
- inhibition [15]: 2.63%
- inhibition [16]: 2.56%
- inhibition [17]: 1.3%
- inhibition [18]: 4.53%
- inhibition [19]: 2.91%
- inhibition [20]: 3.6%
